Hit rate of the full screen: of about 6,200 compounds, about 2,900 (47%) were called active. No stated cut-off is given here; in the data, active means inhibition above about 50%; inactive means the rest. The set was probably picked from earlier hits. The list shows a part of the results.
Experiment: Mycobacterium tuberculosis growth inhibition, primary screen (AID 1259343)
Conditions: inhibition: at 10 µM, stronger effect = higher value; outcome: 10 uM

| SMILES | inhibition |
| --- | --- |
| FC(F)(F)c1ccc(N2CCN(C(=S)NC3CC3)CC2)nc1 | -12.1% (inactive) |
| O=C(NCCOc1cccc(C(F)(F)F)c1)c1ccc(Cl)c([N+](=O)[O-])c1 | 54.2% (active) |
| O=C(Nc1ccc(F)cc1F)N1CCC(Cc2ccc(-n3cccc3)cc2)CC1 | 51% (active) |
| Cc1nn(-c2ccccc2)c2[nH]cc(C(=O)NCc3ccccc3Cl)c(=O)c12 | 31.5% (inactive) |
| CC(C)Nc1ncccc1C(=O)NCCc1cccc(Cl)c1 | 15.2% (inactive) |
| CN(CCCc1ccccc1)Cc1nc(C2CC2)no1 | 78.2% (active) |
| O=C(Nc1ccc(Oc2cccnc2)cc1)C1CCN(Cc2nccs2)CC1 | 88.5% (active) |
| O=S(=O)(Nc1ccc(Cl)cc1)c1ccc(Cl)s1 | -18.5% (inactive) |
| Cc1cc(OCC2CN(C(=O)c3ccc(C#N)cc3F)CCO2)ccc1Cl (centres undefined) | 5.04% (inactive) |
| CCNC(=O)c1cc(Oc2ccc(C)cc2Br)ccn1 | 89.2% (active) |
| OCC1(Cc2ccccc2)CCCN(c2ccc(-c3ccccc3)nn2)C1 (centres undefined) | 23.4% (inactive) |
| O=C(Nc1ncccc1OCC1CCCCC1)c1cscn1 | 55.5% (active) |
| Cc1ccc(Cn2nc(C)c(C=c3s/c(=C\C(=O)C(C)(C)C)[nH]c3=O)c2C)cc1 | 9.64% (inactive) |
| O=S(=O)(CCCOc1ccc2c(c1)OCO2)NC1CCCCCC1 | 93% (active) |
| COc1cc(C(=O)N2CCOC(COc3ccc(C)cc3)C2)cc(Cl)n1 (centres undefined) | 29.3% (inactive) |
| O=C(O)c1cc(F)ccc1NS(=O)(=O)c1ccc(Cl)cc1 | 70% (active) |
| CCN1CCc2c(sc(NC(C)=O)c2-c2nc3ccccc3s2)C1 | 79.4% (active) |
| COCc1ccc(C(=O)N2CCCC(Nc3ccc(C(C)C)cc3)C2)s1 (centres undefined) | 21.9% (inactive) |
| C/C(=N/OC(=O)c1ccc(-c2ccccc2)cc1)C(C)(C)C | 65.6% (active) |
| COc1ccc(CC(=O)N2CCC(c3nc(-c4ccc(F)c(F)c4)no3)CC2)cc1 | 51.3% (active) |
| Cc1sc2nc[nH]c(=S)c2c1C | 88.8% (active) |
| Cc1cc(NC(=O)c2ccccc2)n(-c2nc(C)c(C)c(=O)[nH]2)n1 | -21.2% (inactive) |
| CC(C)(C)OC(=O)c1cccc(NC2Cc3ccccc3C2)c1 | 29.1% (inactive) |
| CCCCc1ccc(-c2csc(NC(=O)OC)c2C(N)=O)cc1 | 2.76% (inactive) |
| O=C(NCC(F)(F)F)c1cccc(Oc2ccccc2)c1 | 74.4% (active) |
| O=C(CN1CCCC1c1ccccc1)Nc1cc(F)cc(F)c1 (centres undefined) | 2.2% (inactive) |
| O=[N+]([O-])c1nn(-c2ccc3c(c2)OCCO3)n(O)c1=NC1CCCCCC1 | 62.8% (active) |
| Cc1cc(=O)[nH]c(-n2nc(-c3cccs3)cc2NC(=O)c2c(F)cccc2Cl)n1 | 99.6% (active) |
| Fc1ccc(-c2nc3c(NCc4ccccc4)nccc3[nH]2)cc1F | 35.1% (inactive) |

— PubChem BioAssay AID1259343 (VanderVen Lab, College of Veterinary Medicine, Cornell …, 2017)
